Experimental data reported in ChEMBL document CHEMBL3988442, “University of Dundee, Small-Polar-MMV Screening Library” (2021).
“And” between values parts separate entries of the source, which are not always exact repeats. Equal entries are not always repeated. Out of some 34,000 compounds screened, about 290 (0.85%) showed an effect of 50% or more. For the sample, strong results were picked, then their nearest neighbours and some compounds at random.

System: Plasmodium falciparum
Test: Plasmodium falciparum sporozoite viability assay
Assay type: functional, organism-based
Set-up: scale not given: in the data most compounds retested in dose-response had high values

SMILES	Percent Effect	Percent Effect (10 mM as filed; unlikely as a test dose)
COCC(=O)N1CCCC(C)(c2nncn2C)C1 (centres undefined)	4.813%	–
CNC(=O)CN1CCC(c2cc(OC)cc(OC)c2)C1 (centres undefined)	-3.657%	–
Cc1cc(C)n(CC2CCCN2C(=O)CCc2ccncc2)n1 (centres undefined)	1.423%	–
COc1ccc(NC(=O)NC(C)c2nc[nH]n2)cc1 (centres undefined)	–	-24.45% and -7.709% and -11.14%
COC(=O)CNC(=O)Cn1ccc2cccc(OC)c21	–	53.7% and 45.8%
Cc1n[nH]c(C(=O)NCc2ccnc(OCC(F)(F)F)c2)c1Br	-2.803%	–
CNC(=O)N1CC[C@H]2N(C)CC[C@@]2(C(=O)N2CCOCC2)CC1.O=C(O)C(F)(F)F	9.37%	–
CCc1[nH]ncc1C(=O)N1CCCC(n2cncn2)C1 (centres undefined)	-4.375%	–
CC(C)(C)n1ncc2c1CCCC2NCc1ccc2ncccc2c1 (centres undefined)	–	67.83% and 75.52%
CNc1nc2c(s1)C(=O)CN(C(=O)[C@@H](N)Cc1cccc(OC)c1)C2	-10.92%	–
CC(C)c1n[nH]c(C(=O)Nc2ccncc2)c1Br	–	98.93% and 67.14% and 45.46%
CNc1nc(N2C[C@H](NC(=O)CCOC)[C@@H](C3CC3)C2)nc2c1CCC2	–	-17.73% and -19.53%
Cc1cnn(CC2CN(Cc3ccccn3)CCO2)c1 (centres undefined)	-1.077%	–
c1cncc(OCc2nc(C3CC3)nn2-c2ccc3c(c2)OCCO3)c1	–	74.85% and 76.98%
Cc1cc(C(=O)O)cc(S(=O)(=O)Nc2ccc3c(c2)OCCCO3)c1C	–	3.546% and -0.5757% and 17.55%
COc1ccc(CN(C)[C@@H]2CN(C(=O)c3cnn(C)c3)C[C@H]2O)cc1	2.355%	–
O=C(C1=CCCC1)N1C[C@@H]2COC[C@]2(COc2ncccc2F)C1.O=C(O)C(F)(F)F	10.29%	–
Nc1nccnc1CC1CCCN(Cc2cccc3[nH]ccc23)C1 (centres undefined)	4.859%	–
Cc1cn2c(n1)CCC(NC(=O)c1cc[nH]n1)C2 (centres undefined)	2.695%	–
CN1CCN(C2CCN(c3cnc4ccccc4n3)CC2)C1=O	–	71.66% and 96.44% and 85%
COCCNC(=O)Nc1cc2c(cc1SC)OCCO2	–	98.06% and 101.8% and 101.9%
c1cc(-c2cncnc2)cc(-c2ccn(CC3CCNC3)n2)c1 (centres undefined)	–	-11.99% and -9.692% and -21.27%
COC(=O)c1sc(NCc2ccc(N3CCC(O)CC3)c(F)c2)nc1Cl	–	-24.87% and -16.11% and -1.959%
CC(C)N(C)S(=O)(=O)c1ccc2c(c1)CCN(C(=O)c1cnccn1)C2	-1.97%	–
COc1ccc2cc(C3CN(C(=O)CN4CCCC4)CCO3)ccc2c1 (centres undefined)	–	56.27% and 53.19% and 50.16%

SMILES	Percent Effect	Percent Effect (10 mM as filed; unlikely as a test dose)
Cc1nnc2n1CCN(CCOc1ccccc1)C2	–	-26.14% and -25.56% and -5.728%
COc1cccc(-n2cc(CN(C)C(=O)c3cc[nH]n3)cn2)c1	–	-69.36% and -66.93%
Cc1nc(COC[C@@]23CCC[C@@H]2CN(Cc2cnn(C)c2)C3)cs1	2.977%	–
Cc1nccn1CC1CCCN1S(=O)(=O)Cc1ccc(F)cc1 (centres undefined)	5.478%	–
Cc1oc(C)c(C(=O)NCc2ccccc2CN(C)C)c1C	1.894%	–
Cc1ccc(Sc2ccc(N3CCCC(C(=O)O)C3)nn2)cc1 (centres undefined)	–	24.7% and 21.38%
CCC(=O)N1CCC2(CC1)CNC(=O)c1cc(C)ccc1O2	7.401%	–
O=C(NC1CCCCC1)NC1CCCc2c1cnn2CCO (centres undefined)	–	-11.63% and -7.35% and -4.902%
CN1CCOC(CNC(=O)CCCOc2cccc(F)c2)C1 (centres undefined)	–	7.848% and 7.883% and 5.332%
CN(C)C(=O)N1CCN(Cc2cnc(-c3ccsc3)s2)CC1	-10.41%	–
CCC1CN(C(=O)c2ncccc2O)CCC(=O)N1Cc1ccccc1 (centres undefined)	–	-58.66% and -61.44%
CC(C)[C@H](NS(C)(=O)=O)C(=O)NCc1cc(-c2ccccc2)n[nH]1	-6.181%	–
O=C(c1ccc(C2CCCO2)s1)N1CCS(=O)(=O)CC1 (centres undefined)	–	6.394% and 9.158% and -11.41%
CCOC[C@H]1CC[C@H]2[C@H](CCN2C(=O)c2cnccn2)O1	7.105%	–
COc1c(CNCc2ccc3c(c2)OCCO3)c(C(C)C)nn1C	14.99%	–
CN1CCCN(C(=O)NCc2cccnc2-n2cccn2)CC1	-0.7887%	–
Cc1ccc(-c2noc([C@@H]3Cc4nc[nH]c4CN3)n2)cc1	–	79.76% and 77.83%
COC(=O)CSCc1noc(-c2ccc(C)cc2)n1	–	97.51% and 95.63%
CCCC(C)C(=O)NCc1cn2cc(Br)ccc2n1 (centres undefined)	-3.946%	–
Cn1c(C2CC2)nc2c1CCN(Cc1nc3ccccc3s1)C2	–	48.9% and 53.74%
CCOCC1CCCN(C(=O)NCc2ccc(-c3ccn[nH]3)cc2)C1 (centres undefined)	14.81%	–
Nc1nc2c(c3c1C(=O)NC3=O)CCC2	–	75.96% and 84.59%
CCc1cc(C(=O)N2CCc3nc4c(C)csc4c(=O)n3CC2)on1	-3.013%	–
Cc1cc(C)n(C2CCN(Cc3nc4ccccc4n3C)CC2)n1	1.623%	–
COc1ccc(NC(=O)c2ccc(CN3CC[C@H](O)C3)cc2)c(OC)n1	–	-15.85% and -8.926%

SMILES	Percent Effect	Percent Effect (10 mM as filed; unlikely as a test dose)
CO[C@H]1C[C@@H](O)C12CCN(C(=O)CCCOc1ccccc1)CC2	–	88.4% and 94.39%
CC1CCCN(C(=O)C2CCN(c3snc4ccccc34)CC2)C1 (centres undefined)	6.864%	–
O=C(NCc1ccccn1)c1cnc(C2CCCN2)cn1 (centres undefined)	-5.932%	–
CCc1nnc2n1CCN(CCC(=O)Nc1sccc1C#N)C2	5.694%	–
Cc1nn(C)c(Cl)c1C1CCCN1C(=O)c1cnn(C)c1C1CC1 (centres undefined)	4.376%	–
CN(Cc1nnc(-c2cccs2)o1)Cc1nc2c(s1)CCCC2	–	22.52% and 35.26% and 20.64%
CCc1nccn1C1CCCN(C(=O)CCOCC(F)(F)F)C1 (centres undefined)	–	0.2657% and 18.61% and -4.801%
Cc1[nH]/c(=N\C(=O)c2csc(NC3CC3)n2)sc1C	–	50.71% and 20.82% and 44.18%
Cc1cc(C)nc(Nc2nccnc2C2CCCN(CCO)C2)n1 (centres undefined)	-0.8244%	–
c1cncc(CCc2nc(C3CC3)nn2-c2ccc3c(c2)OCCO3)c1	–	41.36% and 42.97%
Cc1ccc(CN2Cc3nccn3CC(Cn3cccn3)C2)s1.O=C(O)C(F)(F)F (centres undefined)	14.89%	–
Cc1nc2cc(O)nn2c(C)c1CCC(=O)NCc1cc(Br)cs1	3.643%	–
CN(C)CC1CSCCCN1C(=O)c1ccc(-c2ccccc2)cc1 (centres undefined)	11.37%	–
CC(C)COCC1CN(Cc2ccco2)Cc2ncn(C)c21 (centres undefined)	12.26%	–
Cc1ccnc(NC(=O)CCNC(=O)c2ccccc2Cl)c1	–	67.45% and 43.1%
O=C(NCC1CC1)[C@H]1C[C@H]2OCC[C@H]2N(Cc2ccoc2)C1	-11.2%	–
CC(O)CN1CCC(CNCc2ccc(C(N)=O)cc2)CC1 (centres undefined)	0.9015%	–
CC(C)COCc1cncc2c1CCN(C(=O)c1cscn1)C2.O=C(O)C(F)(F)F	5.063%	–
CN(Cc1ccoc1)c1ccc(-c2nccn2C)nn1	–	-6.958% and -8.789%
Cc1nc(-c2ccncc2)ncc1C(C)NC(=O)CN1CCCC1=O (centres undefined)	-5.692%	–
CC(C)(C(=O)N[C@@H]1CCC[C@@H](O)[C@@H]1O)c1cccc(F)c1	7.186%	–
CC(C)Oc1ccc2c(NC(=O)[C@H](C)O)nn(CC(F)(F)F)c2c1	–	-22.23% and -11.46%
Cc1cccc(-c2noc(CN3CCc4c(ncn4C4CC4)C3)n2)c1	–	39.81% and 43.38%
CN(C)c1cccc(C(=O)NCC(O)c2cccs2)c1 (centres undefined)	–	12.86% and 4.207%
Cc1cc(C)nc(C2CCN(C(=O)c3cnc(N(C)C)nc3)C2)n1 (centres undefined)	-0.8427%	–

SMILES	Percent Effect	Percent Effect (10 mM as filed; unlikely as a test dose)
CNc1cncc(C2CCCN2S(=O)(=O)c2ccccc2F)n1 (centres undefined)	7.397%	–
Cc1cc(C2CCN(C(=O)c3cnn(C)c3)CC2)ccn1	2.879%	–
Cc1nc(C(=O)NCc2ccccn2)cc(C2CCCN2)n1 (centres undefined)	15.86%	–
CNC(=O)c1ccc(C2CN(C(=O)COC)CCO2)nc1 (centres undefined)	-16.96%	–
O=C(CCc1ccccc1)N1CC(n2cncn2)C1	7.531%	–
Cc1cc(C(=O)N2CCN(c3ncc4c(n3)CCOC4)CC2)sc1C	-7.443%	–
CCOCC1CN(C(=O)c2cscn2)Cc2cnn(CC3CC3)c21 (centres undefined)	11.53%	–
CC(NC(=O)NCCn1ccnc1)c1ccc2c(c1)OCCO2 (centres undefined)	-2.596%	–
Cc1nc(C)c(C(=O)OCCNc2ncccc2C#N)s1	25.07%	–
Cc1ccc2c(c1)CN(C(=O)c1cnc(C)cn1)C(CN(C)C)CO2.Cl (centres undefined)	-2.552%	–
c1ccc(-c2noc(CCCN3CCCC3Cn3cncn3)n2)cc1 (centres undefined)	–	40.22% and 41.76% and 47.25%
CCn1cnnc1C1CCN(C(=O)COCCc2ccccc2)CC1	–	-3.699% and -24.35% and -22.69%
Cc1nn(C)cc1-c1cncn1CCc1ccc2c(c1)OCCO2.Cl	–	35.23% and 54.6% and 46.78%
Cc1noc(C)c1CCC(=O)NCC1(O)CCN(c2ccccn2)C1 (centres undefined)	8.46%	–
CC(O)CN1CCN(Cc2csc(-c3cnn(C)c3)n2)CC1 (centres undefined)	8.176%	–
CN(C)C(=O)c1sc2ncccc2c1C1CNCCO1.Cl (centres undefined)	-1.679%	–
c1ccc(-c2noc(CN3CCc4c(ncn4C4CC4)C3)n2)nc1	–	42.55% and 46.63%
CC(C)(C)n1cc(NCc2cscn2)cn1	16.3%	–
CCC(CC)c1nnc(NC(=O)N2CCCC(NC(C)=O)C2)s1 (centres undefined)	–	78.77% and 70.93%
COc1ccc2cc(C3CN(C(=O)COC(C)C)CCO3)ccc2c1 (centres undefined)	–	38.96% and 58.61% and 49.31%
CCOC(=O)CSc1ccc(-c2nc(C)no2)cn1	–	-0.4631% and 0.4035%
CC(C)(CO)Nc1ccc(-c2nc(-c3ccccc3F)no2)cn1	–	13.89% and 24.65%
COCC(NC(=O)c1cn2ccsc2n1)c1ccnn1C (centres undefined)	0.7162%	–
Cc1nc(CN2CCOC(Cn3cncn3)C2)nc2ccccc12 (centres undefined)	–	1.85% and -1.802% and -10.11%
